# 14-3-3 PPI: 14-3-3 gamma protein interaction modulation. P61981. FP, 14-3-3gamma / TMR-pS259-Raf peptide binding. inhibition, % at 40 µM. 160,000 compounds, 0.19% hits; in the data active = inhibition above about 30%;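 note: 0% = protein plus tracer without compound and 100% = blank with tracer alone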
# Target sequence (P61981 whole entry, looked up): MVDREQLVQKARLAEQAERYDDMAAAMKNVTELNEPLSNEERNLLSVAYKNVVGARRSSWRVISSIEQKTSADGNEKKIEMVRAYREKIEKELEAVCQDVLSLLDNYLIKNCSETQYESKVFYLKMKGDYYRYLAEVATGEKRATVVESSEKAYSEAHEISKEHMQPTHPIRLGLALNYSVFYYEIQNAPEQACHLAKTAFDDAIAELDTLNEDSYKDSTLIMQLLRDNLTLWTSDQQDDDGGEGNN
# Numbers without * were called inactive; + = active, no number. This excerpt belongs to a sample that is enriched for hits.
SMILES,14-3-3 PPI
Cc1ccccc1N1C(=O)C2C3C=CC(C3)C2C1=O (stereo unspecified),-1.8
N#Cc1c(/N=C/c2ccco2)sc2c1CCCCC2,-6.6
CSc1nnc2c(n1)OC(c1ccccc1Br)Nc1ccccc1-2 (stereo unspecified),41.1*
O=C(Nn1cnnc1)C(Sc1ccccc1)c1ccccc1 (stereo unspecified),0.5
O=[N+]([O-])c1c(Nc2ccccc2)cc(N2CCCCC2)c2nonc12,-4.9
Cc1cccc(CN2C(=O)c3ccccc3Sc3ccc(C(=O)NCCC(C)C)cc32)c1,4.7
O=C1c2ccc3c4c(ccc(c24)C(=O)N1c1ccccc1)N(c1ccccc1)C3=O,-69.1
COc1cccc2c3c(c(C)nc12)CC(C)S3 (stereo unspecified),-6.4
O=C1c2ccccc2C(=O)c2cc(O)ccc21,-16.6
Cc1nc2cc(C(=O)O)ccc2s1,-6.7
COc1ccc(S(=O)(=O)N=C2C=C(Nc3ccc(O)cc3)C(=O)c3ccccc32)cc1,13.7
CCCN1CCN(C(=O)c2ccc(Sc3ccc(Cl)cc3)c(NC(C)=O)c2)CC1,-15.0
O=C(NCc1cccnc1)c1cc(S(=O)(=O)N2CCOCC2)ccc1F,4.8
c1ccc(-c2oc3ncn4nc(-c5cccs5)nc4c3c2-c2ccccc2)cc1,4.7
COc1cc(C=Nc2ccc(N(C)C(C)=O)cc2)ccc1OC(C)=O,3.2
O=C(NCCc1ccccc1)C1CCC(Cn2c(=O)c3ccccc3n(Cc3cccc([N+](=O)[O-])c3)c2=O)CC1 (stereo unspecified),-29.2
C(=Nc1ccc2c(c1)oc1ccccc12)c1ccncc1,-5.3
CCSc1nnc2c(n1)OC(c1ccc(N(CC)CC)cc1)Nc1ccccc1-2 (stereo unspecified),38.9*
Cc1ccc(-n2c(=O)[nH]cc(C(=O)Nc3ccc4c(c3)OCCO4)c2=O)cc1,-2.3
COc1ccc(C(=O)Oc2ccc3c(C)cc(=O)oc3c2)cc1[N+](=O)[O-],8.3
C=CCNc1ccc2c3c(cccc13)C(=O)N(c1ccccc1)C2=O,158.1*
CCC(=O)Nc1nc2c(c3c1c(=O)oc1ccccc13)CC(C)CC2 (stereo unspecified),1.8
CSc1nnc2c(n1)OC(c1ccc(Br)s1)Nc1ccccc1-2 (stereo unspecified),-18.2
COc1ccccc1C1Nc2ccc(C(=O)O)cc2C2C=CCC21 (stereo unspecified),-75.2
COC(=O)c1cccc(N2C(=O)C3C4C=CC(C)(O4)C3C2=O)c1 (stereo unspecified),-6.3
SMILES,14-3-3 PPI
COc1cc(CCN2C(=O)c3cccc4cccc(c34)C2=O)c(S(=O)(=O)N2CCc3ccccc32)cc1OC,-68.6
Cc1ccc(C2C3CN(C(C)C)CC=C3C(C#N)=C(N)C2(C#N)C#N)cc1 (stereo unspecified),36.1*
CC(C)(CC(=O)Nc1ccc(Oc2ccccc2)cc1)CC1=NS(=O)(=O)c2ccccc2N1,-7.9
COc1cc(NC(=O)c2nn3c(C(F)(F)F)cc(-c4ccccc4)nc3c2Cl)cc([N+](=O)[O-])c1,0.4
COc1ccc2cc3cc(C(=O)N4CCCC4)oc3nc2c1,-3.4
Cc1ccc(C2=NN(C(=O)CCCC(=O)O)C(Cc3cc4cccc(C)c4nc3Cl)C2)cc1 (stereo unspecified),-220.5
O=C1c2cccc3c(NCCO)ccc(c23)C(=O)N1c1ccc(Cl)cc1,140.1*
Cc1cc(Cl)ccc1OC(=O)CCN1C(=O)c2ccccc2C1=O,-15.1
CN(C)c1ccc(C2CC(c3ccc(Br)cc3)=NN2C(=O)CCC(=O)O)cc1 (stereo unspecified),6.4
CCOc1cc(C2Oc3nc(SC)nnc3-c3ccccc3N2C(=O)CC)cc(Br)c1OC (stereo unspecified),-1.5
CCc1ccc(S(=O)(=O)N=C2C=C(Nc3ccccc3)C(=O)c3ccccc32)cc1,-93.3
COc1ccc(-c2ccc3c(N)c(C(=O)c4ccc5c(c4)OCCO5)sc3n2)cc1,70.8*
COc1cccc(-c2ccc3c(N)c(C(=O)c4ccc(Cl)cc4)sc3n2)c1,-3.4
COc1ccc(Cl)cc1NC(=O)c1sc2cc(C)ccc2c1Cl,-15.7
CCN(CC)CCNC(=O)c1ccc2c(c1)N(Cc1ccc(C)cc1)C(=O)c1ccccc1S2,1.5
COc1ccc(CNC(=O)CN2CCN(Cc3ccccc3F)C2=O)cc1,7.3
Cc1ccc(N2N=C(c3ccccc3)CC2c2ccccc2)cc1 (stereo unspecified),-8.5
CCN(CC)c1ccc(N=C2C(=O)Nc3ccccc32)cc1,-36.4
CCOc1ccc([N+](=O)[O-])cc1C1Nc2ccccc2-c2nnc(SC)nc2O1 (stereo unspecified),38.3*
Cc1ccc([N+](=O)[O-])c2c1NC(c1cccc([N+](=O)[O-])c1)C1CC=CC21 (stereo unspecified),-16.4
COc1ccc(/C(O)=C2/C(=O)C(=O)N(CCCN(C)C)C2c2ccc(Cl)cc2)cc1OC (stereo unspecified),-6.3
CC1=NNC(c2ccc(O)cc2)C1 (stereo unspecified),-79.0
C=CCSc1nnc2c(n1)OC(c1cccc(O)c1)Nc1ccccc1-2 (stereo unspecified),-5.2
c1coc(-c2cc(C3CCNCC3)[nH]n2)c1,42.2*
O=C(Nc1ccccc1C(F)(F)F)c1c(O)c2cccc3c2n(c1=O)CC3,-0.4
SMILES,14-3-3 PPI
N#Cc1c(N=Cc2cc([N+](=O)[O-])ccc2O)sc2c1CCCC2,-13.5
CN1C(=O)c2cccc(NCCCCN3C(=O)c4ccccc4C3=O)c2C1=O,-0.5
CCOc1ccc(NC2=CC(=NS(=O)(=O)c3ccc(CC)cc3)c3ccccc3C2=O)cc1,-7.4
COc1ccc(NS(=O)(=O)c2cc(Br)cc3c2N(C(C)=O)CC3)cc1Cl,-30.3
COc1ccc(C(C(=O)Nc2ccc(C(C)C)cc2)N(C)C(=O)c2cnccn2)cc1 (stereo unspecified),-1.3
CSc1nc2c(c(=O)[nH]1)C(c1cccnc1)C(C(=O)OC(C)C)=C(C)N2 (stereo unspecified),-5.2
CCC(C)(C(=O)NC1CCCC1)N(C(=O)c1ccccn1)c1c(C)n(C)n(-c2ccccc2)c1=O (stereo unspecified),-53.3
Cc1ccc2cc3cc(C(=O)N4CCCCC4C)sc3nc2c1 (stereo unspecified),-8.3
O=C1C2C(c3ccc(Cl)cc3)OC3(C(=O)c4ccccc4C3=O)C2C(=O)N1c1cccc(C(F)(F)F)c1 (stereo unspecified),-156.4
CCCSc1nnc2c(n1)OC1(CCCC1)Nc1ccc(Br)cc1-2,-57.7
COC(=O)c1cc2c(=O)n3ccccc3nc2n(CCc2ccccc2)c1=N,-0.5
CCOC(=O)c1ccc(NC(=O)CN2CCCCC2)cc1,30.5*
CCCCSc1nnc2c(n1)OC(c1cccnc1)Nc1ccc(Br)cc1-2 (stereo unspecified),-34.3
CCCCCCSc1nnc2c(n1)OC(c1cccnc1)Nc1ccccc1-2 (stereo unspecified),68.2*
COc1ccccc1NC(=O)C1c2cc(OC)c(OC)cc2C(=O)N(C)C1c1ccc(SC)cc1 (stereo unspecified),6.9
Cc1nc2ccc(C(=O)O)cc2c2c1CC(C)S2 (stereo unspecified),73.4*
CN1CCc2c(sc(/N=C/c3cccs3)c2C(N)=O)C1,-37.5
N#Cc1c(N=Cc2cc([N+](=O)[O-])ccc2Cl)sc2c1CCCC2,1.0
CC1CC(=O)C(CC(=O)O)C1C[N+](=O)[O-] (stereo unspecified),30.3*
CSc1nc2ccc(NC(=O)c3ccc(S(=O)(=O)N4CC(C)CC(C)C4)cc3)cc2s1 (stereo unspecified),-2.6
CN(C)c1ccc(/C=C2\C(=O)Nc3ccccc32)cc1,38.3*
COc1cccc(C(=O)Nc2cc(-c3nc4ccccc4o3)ccc2Cl)c1,-312.5
CCCCNS(=O)(=O)c1ccc2oc(C(=O)O)c(C)c2c1,-2.6
Cc1ccc(-n2c(=O)[nH]cc(C(=O)Nc3ccc4c(c3)OCCO4)c2=O)cc1C,37.3*
Oc1ccccc1-c1nc(N2CCCCC2)c2ccccc2n1,-1.1
Fc1ccc(-n2cc(-c3ccc(Oc4ccccc4)cc3)[nH]c2=S)cc1,-88.8
COc1ccc2c3c(cccc13)C(=O)c1ccccc1-2,32.5*
COc1cc2c(cc1NC(=O)C13CC4CC(CC(C4)C1)C3)oc1ccccc12,-5.0
CC(C(=O)NCc1ccccc1Cl)C1Sc2ccccc2N(Cc2ccccc2F)C1=O (stereo unspecified),-3.0
